Screening data from PubChem BioAssay.
RGS7-Gao reg: human RGS7-Galphao interaction regulation | Multiplexed bead flow cytometry, RGS7-Galphao binding; actives lie on both sides | P09471 | actives 0.35% (n = 220,000) | binding response (% of control), % at 10 µM | AID 1439; in the data active = binding response below about 49% or above about 150%; inconclusive = no clear call, values can overlap the other calls; inactive = in between;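 also: fluorescent Galphao held in activated GDP-AlF4 state binding bead-coupled RGS7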
RGS8-Gao: regulators of human RGS8-Galphao interaction. actives 0.34% (n = 220,000). multiplexed bead flow cytometry, RGS8-Galphao binding; actives lie on both sides. response (percent of control binding), % at 10 µM. P09471; in the data active = response below about 60% or above about 140%; inactive = in between;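 also: Galphao activated as the GDP aluminium fluoride complex binding bead-coupled RGS8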
Avidin fluor: compound fluoresces at 488/530 nm on avidin beads; compound fluorescence 488/530 nm, flow cytometry; hits give high values; fluorescence (KMESF) at 10 µM; actives 0.38% (n = 220,000); AID 1775; in the data active = fluorescence above about 47
GSH fluor: GSH bead compound fluorescence profile; fluorescence (KMESF) at 10 µM; GSH beads flow cytometry, compound fluorescence 488/530 nm; hits give high values; AID 1776; actives 0.25% (n = 190,000); in the data active = fluorescence above about 89;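 also: glutathione beads carrying GST-tagged Bcl family fusion proteins plus one bare bead set; values are compound well signal with DMSO vehicle wells as background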
RGS16-Gao HTS: regulators of human RGS16-Galphao interaction; binding response (% of control), % at 10 µM; bead-based flow cytometry RGS16-Galphao binding, fluorescence; actives lie on both sides; actives 0.38% (n = 220,000); call rule not given here;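 also: Galphao activated by GDP with aluminum fluoride before binding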
Target sequence (O15492 whole entry, looked up): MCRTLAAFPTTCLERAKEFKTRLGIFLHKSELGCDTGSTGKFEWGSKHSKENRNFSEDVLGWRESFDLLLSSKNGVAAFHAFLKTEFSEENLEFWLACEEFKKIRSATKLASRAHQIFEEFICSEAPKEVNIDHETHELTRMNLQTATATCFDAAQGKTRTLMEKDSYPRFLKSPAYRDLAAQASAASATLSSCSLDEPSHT
Target sequence (P09471 whole entry, looked up): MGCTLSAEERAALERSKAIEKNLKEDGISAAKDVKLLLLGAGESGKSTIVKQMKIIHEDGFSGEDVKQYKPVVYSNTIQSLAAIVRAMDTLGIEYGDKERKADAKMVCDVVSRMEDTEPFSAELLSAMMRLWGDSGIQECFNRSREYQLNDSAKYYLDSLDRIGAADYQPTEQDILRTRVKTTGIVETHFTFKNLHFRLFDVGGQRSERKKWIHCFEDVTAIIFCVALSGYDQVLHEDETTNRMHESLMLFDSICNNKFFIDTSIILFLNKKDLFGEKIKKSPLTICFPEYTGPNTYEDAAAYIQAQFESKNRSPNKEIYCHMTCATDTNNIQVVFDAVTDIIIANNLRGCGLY
RGS4-Gao reg: human RGS4-Galphao interaction regulation; Multiplexed bead flow cytometry, RGS4-Galphao binding; actives lie on both sides; AID 1415; actives 0.33% (n = 220,000); P09471; binding response (% of control), % at 10 µM; in the data active = binding response below about 49% or above about 150%; inactive = in between;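 also: fluorescent Galphao activated with aluminum fluoride binding bead-coupled RGS4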
* hit, by the source's call; i = inactive; u = inconclusive; x = no result given; + = active, no number; [ ] = another dose, or the depositor's remark. The list is not random: actives were taken first. Their share in the collection is about 1.2%.

SMILES	RGS7-Gao reg	RGS8-Gao	Avidin fluor	GSH fluor	RGS16-Gao HTS	RGS4-Gao reg
COC(=O)C1CSC(C(=O)OC)N1C(=O)CN1CCN(c2ccccc2)CC1 (stereo unspecified)	104	100	10	25	99	99
Cc1cc(C)c2c(=O)n(CC(=O)N3CCC(N4CCCCC4)CC3)sc2n1	117	82	3	16	64	92
O=C(COC(=O)CCc1nc2ccccc2c(=O)[nH]1)Nc1ccc(Cl)cn1	u	91	49*	x	93	126
CCOc1c(OC(C)=O)ccc(/C=C2\N=C(SCC)SC2=O)c1[N+](=O)[O-]	113	97	78*	27	91	100
C=CCNC(=O)c1ccc(Cn2c(=S)[nH]c3cc4c(cc3c2=O)OCO4)cc1	107	100	47*	16	101	101
CC(C)(C)NC(=O)/C=C/c1ccc(C(F)(F)F)cc1	60	76	8	22	66	60
CN(C)c1nc(SCC#N)nc(N(C)C)n1	115	101	59*	26	106	106
O=C(CCCOc1ccc(Cl)cc1Cl)N1CCCc2ccccc21	96	100	4	250*	18	88
O=C(NCCN1CCN(Cc2ccccc2)CC1)C1c2ccccc2C(=O)N2CCc3ccccc3C12 (stereo unspecified)	150	100	112*	20	100	112
O=C(CCc1nnc(CCC2CCCCC2)o1)NCc1ccon1	107	105	2	10	104	102
Cc1nnc(SCC(=O)Nc2ccccc2)n(N)c1=O	111	97	55*	19	105	97
CC(CN1C(C)CCCC1C)OC(=O)c1ccc(Cl)cc1 (stereo unspecified)	98	102	12	14	99	99
O=C1CCc2cc(S(=O)(=O)NC(Cc3ccccc3)C(=O)NCCC3=CCCCC3)ccc2N1 (stereo unspecified)	143	97	54*	20	102	106
CC(C)(C)c1cc(C(=O)NNc2cc(C(F)(F)F)ccc2Cl)n(Cc2ccccc2)n1	u	97	7	x	100	100
Cn1ncc(Cl)c1C(=O)Nc1sc2c(c1C(N)=O)CCC2	88	103	6	99*	95	90
CN1CC(=O)N(CCOc2ccccc2)C1=O	99	101	8	263*	107	102
Cn1c2ccccc2c2ncn(CCN3CCOCC3)c(=O)c21	114	123	9	253*	161	118
Cc1cccc(NC(=O)CSc2nnc(-c3ccc(S(=O)(=O)N4CCOCC4)cc3)n2C)c1	116	101	68*	12	103	105
COC(=O)CC1C(=O)NCCN1C(=O)CSc1nnc(Nc2ccc(C)cc2)s1 (stereo unspecified)	106	101	17	260*	103	99
CN1C(=O)CC(C(=O)Nc2ccccc2F)SC1=Nc1ccc2c(c1)OCO2 (stereo unspecified)	u	102	12	12	104	101
O=C(CN1C(=O)S/C(=C\c2ccc(F)cc2)C1=O)Nc1cccc(S(=O)(=O)NCc2ccco2)c1	102	100	8	9	103	98
CN1C(=O)c2ccccc2Sc2ccc(NC(=O)NC3CC3)cc21	133	100	92*	20	105	108
Cc1ccc(C)c(-c2nc3cc(N)ccc3o2)c1	106	97	61*	14	90	101
CCOc1ccc2cc(C3CC(c4ccco4)=NN3S(C)(=O)=O)c(Cl)nc2c1 (stereo unspecified)	u	98	6	x	99	98
COc1ccc(Br)cc1CNCCSc1nnnn1C	97	99	8	253*	98	102
SMILES	RGS7-Gao reg	RGS8-Gao	Avidin fluor	GSH fluor	RGS16-Gao HTS	RGS4-Gao reg
O=C1c2ccccc2NC(c2ccccc2Cl)N1N=C1CCCCCC1 (stereo unspecified)	102	104	3	9	105	102
CC(C)Sc1nc2c([nH]c3ccccc32)c(=O)n1C	118	102	57*	11	111	104
Cc1cc(=O)oc2cc(OCc3nnc(-c4ccccc4Br)o3)ccc12	104	98	49*	12	101	98
CCC(CC)NC(=O)Nc1ccccc1C(F)(F)F	u	103	10	x	105	112
CC(C(=O)N1c2ccc(F)cc2CCC1C)N1C(=O)c2ccccc2C1=O (stereo unspecified)	97	97	48*	17	97	95
Cc1ccc(S(=O)(=O)N(C)C)cc1-n1c(SCC(=O)Nc2ccc(F)c(F)c2F)nc2ccccc2c1=O	99	102	17	9	101	105
CN(C)CCCNC(=O)c1cc(S(=O)(=O)N2CCOCC2)ccc1F	141	142*[activator]	9	31	172	166*[activator]
COCCCNC(=O)c1c(NC(=O)C2COc3ccccc3O2)sc2c1CCCC2 (stereo unspecified)	100	84	1	33	10	93
O=S(=O)(Cc1ccc(Cl)cc1)Nc1ccc2c(c1)OCO2	104	99	48*	15	101	103
Cc1ccc(-c2nn[nH]n2)cc1Cl	u	102	8	x	104	112
COc1ccc(-n2c(C)cc(C(=O)CSc3nn4c(=O)c(C(C)(C)C)nnc4s3)c2C)cc1	113	103	57*	23	110	103
CCOC(=O)c1cc(-c2ccc(C#N)cc2)nc2c1c(C)nn2CCC#N	104	100	7	13	93	99
CCn1c(Cc2ccccc2)nnc1SCC(=O)Nc1ccc(C)cc1	100	100	5	16	108	97
CN(C)CC(CCCCC(CN(C)C)C(=O)c1ccccc1)C(=O)c1ccccc1 (stereo unspecified)	u	98	5	x	90	90
O=C(OCC(=O)N1CCN(C(=O)c2ccco2)CC1)C1=COCCO1	138	91	82*	31	90	94
O=C1/C(=C\c2ccc(O)c(O)c2)C(c2ccccc2)=NN1c1ccccc1	55	69	9	11	64	62
O=C(/C=C/c1cc([N+](=O)[O-])ccc1OC(F)F)NCc1ccc(Cl)cc1	104	106	8	264*	114	107
CCOC(=O)Cn1nc(-c2ccc(Cl)cc2)cc1N	100	101	10	6	103	102
COC(=O)c1ccc(/C=N/OCC(=O)NCc2ccc(F)cc2)cc1	u	100	54*	16	110	112
CCCc1nnc(NC(=O)c2ccncc2)s1	92	91	3	239*	-1	83
CCc1nnc(NC(=O)c2cc(S(=O)(=O)N3CCN(c4ccccc4)CC3)ccc2Cl)s1	100	101	14	61	101	104
COc1ccc(-c2ccnc(SCC(=O)N3CCN(c4ccccc4)CC3)n2)cc1	u	103	8	x	105	103
